From PubChem
M1 antagonist – antagonists of rat M1 muscarinic receptor. B-score at 10 µM. CHO-M1 cells, Fluo-4 calcium, ACh EC80 antagonist mode; stronger effect = lower value. 3.4% of 64,000 active. AID 628, 2007. Muscarinic acetylcholine receptor M1 (Rattus norvegicus), P08482;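 active = calcium fluorescence response, raw or row-and-column corrected B-score, differing from the plate sample mean either way at a set confidence level, mostly lower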
Hsp90 inh – tumor Hsp90 inhibitors, primary screen, cell lysate, fluorescence polarization, NCI-N417 lysate; Heat shock protein HSP 90-alpha (Homo sapiens), P07900; Cy3B-geldanamycin FP displacement; inhibition, % at 30 µM; 0.35% of 64,000 active;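 active = inhibition above 50%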
M1 ag – M1 muscarinic receptor agonists, primary screen, CHO-M1 cells, Fluo-4 calcium, agonist mode. Muscarinic acetylcholine receptor M1. 3% of 64,000 active. Fluo-4 calcium fluorescence; stronger effect = higher value. B-score at 10 µM;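 active = fluorescence rise, raw or as B-score row- and column-corrected plate score, outside the 99.7% band of its plate's samples, either direction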
MKP-1 inh – MKP-1 phosphatase inhibitors, primary screen, biochemical, in vitro; Dual specificity protein phosphatase 1 (Homo sapiens), P28562; recombinant MKP-1, OMFP hydrolysis fluorescence; inhibition, %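 (compounds tested at a single concentration somewhere between 10 and 100 µM)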; 0.15% of 65,000 active;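 active = inhibition above about 50%, limit read from the data; inconclusive = inhibition over screen mean plus 3 SD, below that limit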
Target sequence (P28562 whole entry, looked up): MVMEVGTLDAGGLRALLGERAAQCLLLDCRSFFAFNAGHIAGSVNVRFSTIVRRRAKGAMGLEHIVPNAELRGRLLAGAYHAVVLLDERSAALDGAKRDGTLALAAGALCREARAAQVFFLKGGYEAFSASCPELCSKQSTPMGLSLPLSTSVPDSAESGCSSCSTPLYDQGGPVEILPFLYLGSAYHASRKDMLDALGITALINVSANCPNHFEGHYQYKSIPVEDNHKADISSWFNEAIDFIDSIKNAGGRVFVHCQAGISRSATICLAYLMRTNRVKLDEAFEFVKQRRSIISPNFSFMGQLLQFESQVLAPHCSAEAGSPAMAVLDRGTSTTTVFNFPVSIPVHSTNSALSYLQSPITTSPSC
MMP-13 inhibitor – human MMP13 inhibitors, primary screen, biochemical, FRET peptide cleavage | Collagenase 3 (Homo sapiens), P45452 | MMP-13 fTHP FRET cleavage, Mca fluorescence | inhibition, % at 4 µM | 0.07% of 65,000 active | AID 570, 2006;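 active = inhibition above the mean of compound-free control plate wells plus 3 SD, cut at about 14% in these data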
Cdc25B inh – inhibitors of Cdc25B phosphatase catalytic domain, primary screen, biochemical, OMFP fluorescence. M-phase inducer phosphatase 2 (Homo sapiens), P30305. recombinant Cdc25B, OMFP fluorescence Ex485/Em525. inhibition, %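 (compounds tested at 10 µM final in the well)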. 0.1% of 65,000 active; in the data active = inhibition above about 50%
M1 agonist conf – rat M1 muscarinic receptor agonists, confirmation, CHO-M1 cells, Fluo-4 calcium, duplicate retest; shares compounds with M1 ag; Fluo-4 calcium fluorescence, agonist mode; actives lie on both sides; fluorescence change (max-min) at 10 µM; 19% of 1,700 active; AID 1488, 2009;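 active = fluorescence change differs from the solvent-only DMSO control mean at a set confidence level in both duplicate runs; inconclusive = differs from solvent-only control mean in just one of two runs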;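 also: an EC20 dose of acetylcholine follows compound addition during the same imaging run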
M4 ag counter – agonist activity at rat M4 receptor, confirmation, counter-screen for M1 allosteric modulator project, cell-based, agonist mode. shares compounds with M1 ag. CHO M4/Gqi5 cells, Fluo-4 calcium fluorescence; actives lie on both sides. fluorescence change (max-min) at 10 µM. 9% of 1,700 active. AID 1741, 2009;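 active = fluorescence change differing from the plate's solvent-only control wells at 99.7% confidence in both duplicates, whether higher or lower; inconclusive = differs from solvent controls in only one of two duplicates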
M1 antag confirm – rat M1 muscarinic receptor antagonists, confirmation, CHO cells, Fluo-4 calcium, duplicate | calcium response (max-min fluorescence) at 10 µM | ACh EC80 antagonism; stronger effect = lower value | 43% of 1,700 active | shares compounds with M1 antagonist | AID 677, 2007;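 active = calcium response below the same-plate mean of wells given acetylcholine alone at its 80%-effect dose, minus 3 SD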
mGluR4 antag – human mGluR4 response to M1 antagonist hits, M1 allosteric modulator project, cell-based, antagonist mode, secondary assay 1. 0.9% of 1,700 active. shares compounds with M1 antagonist. CHO-mGluR4 calcium flux, Fluo-4 fluorescence, glutamate EC80; stronger effect = lower value. fluorescence response (max-min) at 10 µM;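 active = fluorescence response below the plate's average for near-maximal glutamate wells, less 3 SD of those wells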;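 also: raw unnormalized fluorescence span taken in the window right after glutamate addition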
A number is an active result. Only some compounds are listed: those with a hit (about 6.1% of all), similar ones and a draw of the others.

Screening CCCCNC(=O)NS(=O)(=O)c1ccc(C(=O)OC)o1 returned M1 antagonist inactive, Hsp90 inh inactive, M1 ag inactive, MKP-1 inh inactive, MMP-13 inhibitor inactive and Cdc25B inh inactive.
For CCOC(=O)CN1CC23C=CC(O2)C(C(=O)Nc2ccc(OC)cc2OC)C3C1=O (configuration not stated) the results were M1 antagonist inactive, Hsp90 inh inactive, M1 ag inactive, MKP-1 inh inactive, MMP-13 inhibitor inactive and Cdc25B inh inactive.
`CCOC(=O)N1CCN(C(=O)C(C)(C)Oc2ccc(Cl)cc2)CC1` gave M1 antagonist -2.6, Hsp90 inh inactive, M1 ag inactive, MKP-1 inh inactive, MMP-13 inhibitor inactive, Cdc25B inh inactive, M1 antag confirm inactive and mGluR4 antag inactive.
`CCCN1CCN(CCCNC(=O)c2cc3c(=O)n(C)c4ccccc4c3n2C)CC1` gave M1 antagonist -4.3, Hsp90 inh inactive, M1 ag -3.1, MKP-1 inh inactive, MMP-13 inhibitor inactive, Cdc25B inh inactive, M1 agonist conf inconclusive, M4 ag counter inactive, M1 antag confirm inactive and mGluR4 antag inactive.
N=c1c2c3c(sc2nc2n1CCCCC2)CCCCC3 was read as M1 antagonist -19, M1 ag -3.3, MKP-1 inh inactive, MMP-13 inhibitor inactive, Cdc25B inh inactive, M1 agonist conf -24, M4 ag counter inactive, M1 antag confirm 15 and mGluR4 antag inactive.
For Cc1ccc(CC2C(=O)N(c3ncccn3)C(=O)C2C)cc1 (configuration not stated) the results were M1 antagonist -7, Hsp90 inh inactive, M1 ag -3.7, MKP-1 inh inactive, MMP-13 inhibitor inactive, Cdc25B inh inactive, M1 agonist conf inactive, M4 ag counter inactive, M1 antag confirm inactive and mGluR4 antag inactive.
Screening Cc1ccc2c(c1)nnn2C1CCN(CC(=O)N2c3ccccc3CC2C)CC1 (configuration not stated) returned M1 antagonist inactive, Hsp90 inh inactive, M1 ag inactive, MKP-1 inh inactive, MMP-13 inhibitor inactive and Cdc25B inh inactive.
For COc1ccc(CCNc2oc(-c3ccccc3OC)nc2C#N)cc1OC the results were M1 antagonist inactive, Hsp90 inh inactive, M1 ag 3.57, MKP-1 inh inactive, MMP-13 inhibitor inactive, Cdc25B inh inactive, M1 agonist conf inactive and M4 ag counter -73.8.
CN1CCCC(OC(=O)c2cc(Br)ccc2Cl)C1 (configuration not stated) was read as M1 antagonist -6.6, Hsp90 inh inactive, M1 ag inactive, MKP-1 inh inactive, MMP-13 inhibitor inactive, Cdc25B inh inactive, M1 antag confirm 412 and mGluR4 antag inactive.
For CCOc1ccccc1C(=O)Nc1ccc2nc(N3CCN(c4ncccn4)CC3)cc(C)c2c1 the results were M1 antagonist inactive, M1 ag inactive and MMP-13 inhibitor inactive.
O=c1c2c3c(sc2nc2n1CCCCC2)CCCC3 was read as Hsp90 inh inactive, MKP-1 inh inactive, MMP-13 inhibitor inactive and Cdc25B inh inactive.
For Nc1nc(CN2CCOCC2)cs1 the results were M1 antagonist -0.83, Hsp90 inh inactive, M1 ag inactive, MKP-1 inh inactive, MMP-13 inhibitor inactive, Cdc25B inh inactive, M1 antag confirm inactive and mGluR4 antag inactive.
CCCCN1C(=O)C2ON(c3ccccc3C)C(c3ccco3)C2C1=O (configuration not stated) was read as M1 antagonist -0.94, Hsp90 inh inactive, M1 ag inactive, MKP-1 inh inactive, MMP-13 inhibitor inactive, Cdc25B inh inactive, M1 antag confirm 532 and mGluR4 antag inactive.
For CCOC(=O)c1c(C)[nH]c(C(=O)CN2C(=O)NC(CC)(c3ccccc3)C2=O)c1C (configuration not stated) the results were M1 antagonist inactive, Hsp90 inh inactive, M1 ag 4.67, MKP-1 inh inactive, MMP-13 inhibitor inactive, Cdc25B inh inactive, M1 agonist conf inactive and M4 ag counter inactive.
Screening O=C(/C=C/c1ccccc1)c1ccccc1 returned M1 antagonist inactive, Hsp90 inh inactive, M1 ag inactive, MKP-1 inh inactive, MMP-13 inhibitor inactive and Cdc25B inh inactive.
N#CC1=C(SCc2ccccc2)NC(=O)CC1c1ccco1 (configuration not stated) was read as M1 antagonist inactive, Hsp90 inh inactive, M1 ag 4.33, MKP-1 inh inactive, MMP-13 inhibitor inactive, Cdc25B inh inactive, M1 agonist conf inactive and M4 ag counter inconclusive.
Screening O=C(O)c1cc(-c2ccco2)nc2ccc(Br)cc12 returned M1 antagonist -17, Hsp90 inh inactive, M1 ag -2.5, MKP-1 inh inactive, MMP-13 inhibitor inactive, Cdc25B inh inactive, M1 agonist conf inactive, M4 ag counter inactive, M1 antag confirm inactive and mGluR4 antag inactive.
For Cc1ccc(OCCSc2nnc(NC(=O)c3ccco3)s2)cc1 the results were M1 antagonist -3.6, Hsp90 inh inactive, M1 ag inactive, MKP-1 inh inactive, MMP-13 inhibitor inactive, Cdc25B inh inactive, M1 antag confirm inactive and mGluR4 antag inactive.
Screening Cc1csc(=O)n1CC(=O)OCc1cccc2ccccc12 returned M1 antagonist inactive, Hsp90 inh inactive, M1 ag inactive, MKP-1 inh inactive, MMP-13 inhibitor inactive and Cdc25B inh inactive.
Screening O=C(CCC1CCCC1)N1CCN(C(=O)c2ccco2)CC1 returned M1 antagonist -3, Hsp90 inh inactive, M1 ag inactive, MKP-1 inh inactive, MMP-13 inhibitor inactive, Cdc25B inh inactive, M1 antag confirm inactive and mGluR4 antag inactive.
For Cc1oc(C)c2c(=O)ccc3c(c12)OC(N)=C(C#N)C3c1ccccc1 (configuration not stated) the results were M1 antagonist inactive, Hsp90 inh inactive, M1 ag inactive, MKP-1 inh inactive, MMP-13 inhibitor inactive and Cdc25B inh inactive.
Cc1cc(N2CCN(c3ccccc3)CC2)n2nnnc2n1 was read as M1 antagonist inactive, Hsp90 inh inactive, M1 ag inactive, MKP-1 inh inactive, MMP-13 inhibitor inactive and Cdc25B inh inactive.
